# Laboratory results as given in PubChem BioAssay AID588397 (National Center for Advancing Translational Sciences (NCATS), 2011).
# Hit rate of the full screen: of about 1,300 compounds, about 1,000 (77%) were called active. About 7% were inconclusive and are not listed. Calls follow the shape of the dose curve; as a rule, active = well fitted inhibition curve with a large enough effect; inconclusive = small, poorly fitted or top-dose-only effect; inactive = no such curve, though single readings can be large or run the other way. The set was probably picked from earlier hits. Some of the results follow.
# Experiment: qHTS of small molecules that selectively kill Giardia lamblia: Hit Validation.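 Also: viability measured as ATP content by luminescence so killing lowers signal; nearly all actives have a fitted effect of over 65% in size.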
# Details: Giardia lamblia trophozoite viability, dose-response; series mostly up to 38.3 µM
# In short: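 Compounds were tested on trophozoites seeded at 100 cells/well and held 48 hrs at 37 deg C anaerobically. An ATP-based luminescent kit measured the remaining live cells.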
# Potency is read from the fitted curve at half-maximal effect.
row,Structure (SMILES),Potency
1,CCOC(=O)Cn1c(=NC(=O)c2ccc([N+](=O)[O-])s2)sc2ccccc21,1.83 µM (active)
2,O=C(Cc1ccccc1)N/N=C/c1ccc([N+](=O)[O-])s1,1.83 µM (active)
3,CCc1cccc(N=c2c([N+](=O)[O-])nn(-c3ccc4c(c3)OCCO4)n2O)c1,0.818 µM (active)
4,Cc1ccccc1N1CCN(Cc2ccc([N+](=O)[O-])o2)CC1,1.16 µM (active)
5,COc1cc2nc(N3CCCCC3)nc(NC3CCN(Cc4ccccc4)CC3)c2cc1OC,2.05 µM (active)
6,O=C(CN1CCN(c2ccccc2)CC1)Nc1scc2c1c(=O)oc1ccccc12,inactive
7,CCC(=O)N1CCN(c2ccc(Cl)cc2NC(=O)c2ccc([N+](=O)[O-])o2)CC1,1.16 µM (active)
8,CC(=O)Oc1ccc2c(=O)c(Oc3ccccc3[N+](=O)[O-])coc2c1,3.26 µM (active)
9,COc1ccc(S(=O)(=O)N2CCOCC2)cc1NC(=O)COc1cccnc1[N+](=O)[O-],5.79 µM (active)
10,NC(=O)c1c(NC(=O)c2ccc([N+](=O)[O-])o2)sc2c1CCCC2,0.65 µM (active)
11,Cc1ccccc1NC(=O)c1ccc([N+](=O)[O-])o1,1.83 µM (active)
12,C/C(=N/NC(=O)C(O)(c1ccccc1)c1ccccc1)c1ccc([N+](=O)[O-])o1,0.365 µM (active)
13,COc1ccc(CC(NC(C)=O)C(=O)NC2CCN(c3ncccc3[N+](=O)[O-])CC2)cc1 (centres undefined),2.05 µM (active)
14,O=c1c2ccccc2sc2ccc(C#CC3(O)CCCCC3)cc12,0.65 µM (active)
15,COc1ccc(-n2nc([N+](=O)[O-])c(=NCCc3ccc(C)cc3)n2O)cc1,4.1 µM (active)
16,N=C1C(c2ccccc2)=C(O)CN1c1cccc(S(=O)(=O)N2CCOCC2)c1,inactive
17,O=C(Nc1ccc(N2CCCC2)c(Cl)c1)c1ccc([N+](=O)[O-])o1,1.83 µM (active)
18,CSc1cccc(NS(=O)(=O)c2cn(C)cn2)c1,inactive
19,CN(C)c1ccc(C2Nc3cccc4cccc(c34)N2)cc1,3.65 µM (active)
20,Cc1ncc([N+](=O)[O-])n1CCOC(=O)NC(NCc1ccccc1Cl)C(Cl)(Cl)Cl (centres undefined),0.146 µM (active)
21,O=C(Nc1ccc(NC(=O)c2ccc([N+](=O)[O-])o2)cc1Cl)c1ccco1,1.03 µM (active)
22,Cc1ccc([N+](=O)[O-])cc1NC(=O)C1CCN(S(C)(=O)=O)CC1,inactive
23,CN(C)C(=O)c1cc([N+](=O)[O-])cc([N+](=O)[O-])c1N(C)C,0.818 µM (active)

row,Structure (SMILES),Potency
1,O=C(Nc1ccc2c(c1)nc1n2CCSC1)c1ccco1,4.6 µM (active)
2,Cc1cc(C(=O)CCC(=O)NC(C)c2ccc(S(N)(=O)=O)cc2)c(C)s1 (centres undefined),inactive
3,O=C(N/N=C/c1ccc([N+](=O)[O-])o1)c1cc2c(ccc3ccccc32)o1,0.729 µM (active)
4,O=C1NC(=S)S/C1=C\C=C\c1ccc([N+](=O)[O-])o1,0.326 µM (active)
5,CC(=O)N1CCN(c2ccc(NC(=O)c3ccc([N+](=O)[O-])o3)cc2Cl)CC1,1.45 µM (active)
6,O=C(c1ccc([N+](=O)[O-])o1)N1CCN(c2nc3ccc(F)cc3s2)CC1,1.83 µM (active)
7,Cc1cc(NC(=O)c2ccc3c(c2)OCCO3)no1,1.16 µM (active)
8,Cc1ccc(NC(=O)c2ccc([N+](=O)[O-])o2)c(C)c1,1.3 µM (active)
9,COc1cc2c(cc1OC)CN(C(=O)c1ccc([N+](=O)[O-])o1)CC2,2.05 µM (active)
10,CN1C2=CC=CC=CC2=[N+](C)C12C([N+](=O)[O-])=CC(=[N+]([O-])[O-])C=C2[N+](=O)[O-] (centres undefined),0.206 µM (active)
11,O=C(Nc1ccc(N2CCOCC2)c(Cl)c1)c1ccc([N+](=O)[O-])o1,0.729 µM (active)
12,COC(=O)Nc1nc2ccc(SC(C)C)cc2[nH]1,0.365 µM (active)
13,O=c1c2c(-c3ccccc3)csc2ncn1/N=C/c1ccc(O)c([N+](=O)[O-])c1,2.9 µM (active)
14,O=C(NCc1ccco1)c1ccc([N+](=O)[O-])o1,1.83 µM (active)
15,O=[N+]([O-])c1ccc2c3n([n+]([O-])c2c1)CCN=C3c1ccc(Cl)cc1,4.1 µM (active)
16,NCCCn1c(C(=O)c2ccc(Cl)cc2)c2ccc([N+](=O)[O-])cc2[n+]1[O-],3.26 µM (active)
17,Cc1cc(C)cc(Oc2ccc(NC(=O)C3CC=CCC3C(=O)O)cc2)c1 (centres undefined),1.3 µM (active)
18,CC(=O)c1c(C)oc2c1C(=O)c1ccccc1C2=O,4.6 µM (active)
19,O=C(Cc1c(F)cccc1Cl)Nc1ncc([N+](=O)[O-])s1,0.206 µM (active)
20,COc1ccc(C(=O)Nc2ccc(C)cn2)c(OC)c1,0.579 µM (active)
21,N/C(=N\c1nc2ccccc2o1)NC(=O)C(Cc1ccccc1)N1C(=O)c2ccccc2C1=O (centres undefined),1.83 µM (active)
22,O=C(Nc1ccccc1N1CCN(C(=O)c2ccccc2)CC1)c1ccc([N+](=O)[O-])o1,0.818 µM (active)
23,Cc1cc2[nH]c3c(c[n+](C)c4ccccc34)c2cc1C,1.16 µM (active)

row,Structure (SMILES),Potency
1,O=[N+]([O-])c1nn(-c2ccc3c(c2)OCCO3)n(O)c1=NCCCO,2.05 µM (active)
2,c1ccc(CNc2ncnc3ccccc23)cc1,inactive
3,Cc1ccc(NC(=O)C2CCN(S(=O)(=O)c3cc([N+](=O)[O-])ccc3Cl)CC2)nc1,4.6 µM (active)
4,COc1ccccc1NC(=O)c1ccc([N+](=O)[O-])o1,1.45 µM (active)
5,CCn1c(CCNC(=O)c2ccc(F)cc2)nc2ccccc21,inactive
6,O=C(Nc1nc2ccccc2s1)c1ccc([N+](=O)[O-])o1,1.03 µM (active)
7,O=C(Nc1ncc([N+](=O)[O-])s1)c1ccco1,0.818 µM (active)
8,CC(=O)NC(Cc1ccccc1)C(=O)NC1CCN(c2ncccc2[N+](=O)[O-])CC1 (centres undefined),1.63 µM (active)
9,O=C(Nc1ncccn1)c1ccc([N+](=O)[O-])o1,1.3 µM (active)
10,Cc1c(Cl)cccc1N=c1c([N+](=O)[O-])nn(-c2ccccc2)n1O,0.516 µM (active)
11,CCN1/C(=C\c2ccc3ccccc3[n+]2CC)Sc2cc(C)ccc21,inactive
12,O=C(N/N=C/c1ccc([N+](=O)[O-])o1)c1sc2ccccc2c1Cl,1.3 µM (active)
13,N#Cc1ccccc1S(=O)(=O)N1CCN(C(=O)c2cn(-c3ccccc3)nc2-c2cccnc2)CC1,6.5 µM (active)
14,COc1cc(-c2noc(C)c2C(=O)NCC[C@@H]2CCCN2C)cc(OC)c1OC,inactive
15,O=C(Nc1nc2c(F)cc(F)cc2s1)c1ccc([N+](=O)[O-])o1,1.16 µM (active)
16,O=[N+]([O-])c1nn(-c2ccc(Cl)cc2)n(O)c1=NCc1ccncc1,3.65 µM (active)
17,COc1ccc(NC(=O)c2ccco2)c(NC(=O)c2ccc([N+](=O)[O-])cc2)c1,4.1 µM (active)
18,O=C(c1ccc(CSc2nc3ccncc3[nH]2)cc1)N1CCCCCC1,1.16 µM (active)
19,CN(C)c1ccc(/C=C/c2ccc3ccccc3[n+]2[O-])cc1,1.03 µM (active)
20,CC(C)c1ccc(N=c2c([N+](=O)[O-])nn(-c3ccc4c(c3)OCCO4)n2O)cc1,2.05 µM (active)
21,O=[N+]([O-])c1nn(-c2ccc3c(c2)OCCO3)n(O)c1=Nc1ccc(Cl)cc1,1.3 µM (active)
22,CC(Oc1ccccc1)C(=O)Nc1nnc(S(=O)(=O)N2CCCCC2)s1 (centres undefined),3.65 µM (active)
23,Cn1nc([N+](=O)[O-])nc1Sc1cccc2cccnc12,7.29 µM (active)

row,Structure (SMILES),Potency
1,C=CCOC(=O)C1=C(C)NC(=O)NC1c1ccc(O)cc1 (centres undefined),inactive
2,O=C(c1ccc([N+](=O)[O-])o1)N1CCc2ccccc2C1,2.9 µM (active)
3,O=[N+]([O-])c1ccc(/C=C/c2ccnc3ccccc23)c([N+](=O)[O-])c1,7.29 µM (active)
4,Cc1ncc([N+](=O)[O-])n1CCOC(=O)NC(NCc1cccnc1)C(Cl)(Cl)Cl (centres undefined),0.46 µM (active)
5,CC1CCCCC1NC(=O)NC(=O)COC(=O)c1cncc(Br)c1 (centres undefined),inactive
6,Cn1c(=NC(=O)c2cnccn2)sc2ccccc21,5.79 µM (active)
7,CN(C)CCCN(C(=O)c1cc2cc([N+](=O)[O-])ccc2s1)c1nc2cc3c(cc2s1)OCCO3,1.63 µM (active)
8,COc1cc(/C=C2\COC/C(=C\c3cc(OC)c(OC)c(OC)c3)C2=O)cc(OC)c1OC,11.6 µM (active)
9,COc1cc(N=c2c([N+](=O)[O-])nn(-c3ccc4c(c3)OCCO4)n2O)cc(OC)c1,5.16 µM (active)
10,COc1ccc(CC(=O)Nc2ncc([N+](=O)[O-])s2)cc1OC,0.259 µM (active)
11,Cn1cccc1C1CCCN1CC(=O)Nc1ccc(F)c(F)c1F (centres undefined),inactive
12,C(=C\c1cnc2ccccc2n1)/c1ccc2c(c1)OCO2,2.31 µM (active)
13,O=C(CNc1ccc2ccccc2c1)N/N=C/c1ccc([N+](=O)[O-])o1,1.03 µM (active)
14,CCNc1nc(NCC)nc(N/N=C/c2ccc([N+](=O)[O-])o2)n1,2.59 µM (active)
15,COc1ccc(Cn2cnc([N+](=O)[O-])c2)cc1[N+](=O)[O-],3.26 µM (active)
16,Cc1cc(=O)oc2cc(O)c(N=Nc3ccccc3)cc12,1.03 µM (active)
17,O=[N+]([O-])c1cc(S(=O)(=O)N2CCOCC2)ccc1NS(=O)(=O)c1ccccc1,1.83 µM (active)
18,CC(=O)NC(Cc1ccc(F)cc1)C(=O)NC1CCN(c2ncccc2[N+](=O)[O-])CC1 (centres undefined),1.83 µM (active)
19,Cn1c(-c2ccc(C(=O)c3ccccc3)s2)nc2ccccc21,3.26 µM (active)
20,Cc1ccc(C2=NCCn3c2c2ccc(C(F)(F)F)cc2[n+]3[O-])cc1,0.13 µM (active)
